Screening results from PubChem.
ABHD5-PLIN5 inh: inhibitors of human ABHD5-perilipin-5 interaction. Q00G26+Q8WTS1. Split G. princeps luciferase complementation, luminescence, 4 h. inhibition, % at 4 µM. hit rate 0.78% among 360,000;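 active = inhibition above the mean inhibition across every tested compound plus 3 SD, cut at about 22% in these data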
HIF-2a block: blocks HIF-2a reporter activity; AID 624352; 786-0 RCC cells HIF-2a reporter, luciferase luminescence, overnight; inhibition, % at 18.8 µM; hit rate 0.72% among 360,000;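 active = inhibition of the luminescence signal of 40% or more relative to plate controls, in a single-dose primary screen at 18.75 µM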
KKLEB cytotox: reduces viability of KKLEB cystic fibrosis airway cells; hit rate 0.36% among 360,000; KKLEB CF airway cells viability, ATPlite luminescence, overnight; hits give low values; cells stimulated with P. aeruginosa culture filtrate; activity change (cytotoxicity), % at 5 µM; AID 602141;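 active = corrected activity change at or below -50% at 5 µM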
CF NFkB block: cystic fibrosis NF-kB activation inhibition; KKLEB NF-kB-GFP reporter, PAF-induced, GFP fluorescence overnight; inhibition, % at 5 µM; hit rate 0.86% among 360,000;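 active = at least 50% inhibition at 5 µM, scaled per plate between neutral and stimulator controls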;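 also: PAF is a Pseudomonas aeruginosa culture filtrate used as stimulus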
Mdm2 MdmX PPI: human Mdm2/MdmX binding inhibition | O15151+Q00987 | SaOS-2 split-luciferase Mdm2/MdmX complementation, luminescence | inhibition, % at 8 µM | hit rate 3% among 330,000 | AID 485346;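 active = inhibition of at least 50% at 8 µM in the primary screen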
Target sequence (O15151 whole entry, looked up): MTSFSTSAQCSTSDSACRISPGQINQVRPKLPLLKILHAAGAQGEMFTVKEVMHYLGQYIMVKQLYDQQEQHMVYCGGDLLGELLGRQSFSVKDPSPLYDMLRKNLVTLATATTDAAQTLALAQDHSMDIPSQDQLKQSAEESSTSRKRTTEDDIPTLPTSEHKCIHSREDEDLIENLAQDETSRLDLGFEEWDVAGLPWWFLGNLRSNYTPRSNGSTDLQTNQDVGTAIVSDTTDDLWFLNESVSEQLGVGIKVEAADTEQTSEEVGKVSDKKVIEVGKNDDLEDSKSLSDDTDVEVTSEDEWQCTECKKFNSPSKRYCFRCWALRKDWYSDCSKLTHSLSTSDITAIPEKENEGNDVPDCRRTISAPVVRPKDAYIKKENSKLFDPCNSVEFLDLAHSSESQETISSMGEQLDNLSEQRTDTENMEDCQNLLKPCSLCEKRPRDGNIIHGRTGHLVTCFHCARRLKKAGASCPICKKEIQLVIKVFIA
Target sequence (Q00987 whole entry, looked up): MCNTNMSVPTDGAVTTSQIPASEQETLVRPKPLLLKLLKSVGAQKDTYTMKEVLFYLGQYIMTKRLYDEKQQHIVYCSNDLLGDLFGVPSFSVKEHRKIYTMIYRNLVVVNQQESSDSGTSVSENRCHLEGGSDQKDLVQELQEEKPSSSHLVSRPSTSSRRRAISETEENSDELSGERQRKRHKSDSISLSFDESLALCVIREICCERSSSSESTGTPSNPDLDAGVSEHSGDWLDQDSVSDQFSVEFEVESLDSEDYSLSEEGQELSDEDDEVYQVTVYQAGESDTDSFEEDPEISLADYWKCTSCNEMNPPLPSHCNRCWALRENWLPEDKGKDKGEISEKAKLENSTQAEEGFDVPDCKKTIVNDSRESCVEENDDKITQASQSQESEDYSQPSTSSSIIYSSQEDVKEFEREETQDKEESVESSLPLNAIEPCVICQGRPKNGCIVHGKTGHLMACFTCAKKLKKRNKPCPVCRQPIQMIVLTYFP
Peg3 prom inh-1: inhibitors of Peg3 promoter; HeLa PEG-Prom luciferase reporter, luminescence, overnight; inhibition, % at 20 µM; hit rate 1.7% among 360,000;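 active = inhibition of at least 50% at 20 µM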
Mdm2 MdmX conf-1: human Mdm2/MdmX binding inhibition, confirmed. shares compounds with Mdm2 MdmX PPI. luminescent assay. inhibition, % at 8 µM. hit rate 55% among 10,000. AID 489028
FLuc counter: full-length luciferase inhibition in Mdm2/MdmX counter-screen; shares compounds with Mdm2 MdmX PPI; SaOS-2 full-length luciferase counterscreen, luminescence; inhibition, % at 8 µM; hit rate 77% among 6,200; AID 504607;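 active = mean inhibition at 8 µM reaching about 37%, which flags the compound as non-specific, limit read from the data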;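 also: p53-null SaOS-2 cells with luciferase driven by a doxycycline-inducible promoter; compound on cells about two nights before reading with doxycycline added after day one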
Peg3 prom inh-2: Peg3 promoter inhibition confirmation. shares compounds with Peg3 prom inh-1. HeLa PEG-Prom luciferase reporter, luminescence, overnight. inhibition, % at 20 µM. hit rate 84% among 1,300. AID 602417;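 active = at 20 µM dose, 40% or more inhibition averaged across four replicates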
CF NFkB inh conf: confirmation of cystic fibrosis induced NF-kB inhibitors | shares compounds with CF NFkB block | inhibition, % at 5 µM | AID 602472 | KKLEB CF airway cells, PAF-induced NF-kB-GFP fluorescence, overnight | hit rate 64% among 1,300;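 also: stimulus PAF is a Pseudomonas aeruginosa filtrate and not platelet activating factor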
ABHD5 PLIN5 conf: confirmation of human ABHD5-PLIN5 interaction inhibitors. shares compounds with ABHD5-PLIN5 inh. biochemical ABHD5-PLIN5 interaction, luminescence. inhibition, % at 4 µM. hit rate 67% among 2,200. AID 651612; in the data active = inhibition above about 23%
HNF4 counter: HNF4 split-luciferase signal hit, counter-screen. AID 651674. shares compounds with ABHD5-PLIN5 inh. inhibition, % at 4 µM. hit rate 77% among 2,200. HNF4 dimerization, luminescence, biochemical;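 active = mean inhibition across replicate wells exceeding the computed hit threshold, cut at about 13% in these data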;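 also: light from luciferase halves that rejoin when HNF4 fusion proteins dimerize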
Mdm2 MdmX conf-2: Mdm2/MdmX (human) interaction inhibition, confirmed. hit rate 99% among 740. shares compounds with HIF-2a block. inhibition, % at 8 µM. SaOS-2 split-luciferase Mdm2/MdmX complementation, luminescence;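 active = mean inhibition of the luminescence signal across two replicates at or above 26 percent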
HIF-2a conf: confirmation of HIF-2a inhibitors | shares compounds with HIF-2a block | 786-0 RCC cells, HIF-2a luciferase reporter luminescence, overnight | inhibition, % at 18.8 µM | hit rate 56% among 1,800 | AID 651580;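 active = mean inhibition across four replicates of at least 40 percent at the single tested concentration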
HIF-1a counter: counter-screen for HIF-2a inhibitors: HIF-1a inhibition in MiaPaCa-2 cells; AID 651589; shares compounds with HIF-2a block; hit rate 72% among 1,800; MiaPaCa-2 HIF-1a luciferase reporter, desferoxamine, overnight; inhibition, % at 18.8 µM;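 active = mean inhibition of the reporter signal across four replicates at the single tested dose of 50% or more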
Of the large screens only hits and unclear results are named; the others gave an inactive call (follow-up assays come after a bar, where shown). Shown are actives, neighbours in structure and some others; about 4.6% of the full set was active somewhere. Rule as the data show it, unless noted: active = inhibition above about 40%; inactive = the rest.

COc1ccc(-n2nc(C#N)c(Cl)cc2=O)cc1	HIF-2a block 91, CF NFkB block 77, Mdm2 MdmX PPI 100, Peg3 prom inh-1 104 | Mdm2 MdmX conf-1 100 | FLuc counter 53 | Mdm2 MdmX conf-2 103
CCOC(=O)c1ccc(Nc2nc(N)c3cc(OC)c(OC)cc3n2)cc1	Mdm2 MdmX PPI 85 | Mdm2 MdmX conf-1 83 | FLuc counter 49 | Mdm2 MdmX conf-2 61
Cn1nnnc1Sc1ncnc2scc(-c3cccc(C(F)(F)F)c3)c12	HIF-2a block 84, KKLEB cytotox -52, CF NFkB block 71, Mdm2 MdmX PPI 100, Peg3 prom inh-1 95 | Mdm2 MdmX conf-1 99 | FLuc counter 53 | Mdm2 MdmX conf-2 103 | HIF-2a conf 91 | HIF-1a counter 99
Cc1ccc(NC(=O)C2CCN(S(=O)(=O)c3ccc(N4CCCC4=O)cc3)CC2)cc1Cl	none
O=C(CCCN1C(=O)/C(=C/c2ccco2)SC1=S)Nc1ccccc1C(=O)O	none
O=C(CCc1nnc2ccc(N3CCCC3)nn12)Nc1cc(F)ccc1F	none
COc1ccc2nc(C)cc(N/N=C/c3ccc(F)cc3)c2c1	HIF-2a block 87, KKLEB cytotox -77, Mdm2 MdmX PPI 100, Peg3 prom inh-1 103 | Mdm2 MdmX conf-1 100 | FLuc counter 51 | Mdm2 MdmX conf-2 103
COc1ccc(CNc2ncc(-c3ccc(F)cc3)n2C)c2ccccc12	HIF-2a block 41, Mdm2 MdmX PPI 57, Peg3 prom inh-1 59 | Mdm2 MdmX conf-1 inactive | HIF-2a conf 93 | HIF-1a counter 104
CCOc1ccc(/C=C2\CCC(C3CCCC3)C2=O)cc1OC (stereo not drawn)	none
CC1Cc2ccccc2N1S(=O)(=O)c1cccc(C(=O)N2CCN(c3ncccn3)CC2)c1 (stereo not drawn)	Mdm2 MdmX PPI 90 | Mdm2 MdmX conf-1 89 | FLuc counter 55 | Mdm2 MdmX conf-2 100
CCc1nc2ccc(C(=O)NCc3ccc(OC)cc3)cn2c1N(CCC(C)C)CCN(C)C	none (no result: Mdm2 MdmX PPI)
COc1ccc2cc1Oc1ccc(cc1)C[C@H]1c3cc(c(OC)cc3CCN1C)Oc1c(OC)c(OC)cc3c1[C@H](C2)N(C)CC3	Mdm2 MdmX PPI 100.4, Peg3 prom inh-1 92.8 | Mdm2 MdmX conf-1 99.5 | FLuc counter 51.5 | Mdm2 MdmX conf-2 102.2
C=CCSc1nnc(CNS(=O)(=O)c2ccc(C)cc2)n1C	none
Oc1ccc2ccccc2c1CN1CCOCC1	none
CCN1C(=O)[C@@H]2Cc3c([nH]c4ccccc34)C(c3cc(OC)c(OC)c(OC)c3)N2C1=S (stereo partly drawn)	none
O=C(Cn1nc(-c2nn(CC(=O)c3ccccc3)c3[n+]2CCCCC3)[n+]2c1CCCCC2)c1ccccc1	none
O=C(NCCc1nnc2ccc(SCC(=O)N3CCCC3)nn12)c1ccc(F)cc1	none
O=C(CCCN1C(=O)/C(=C\c2cccs2)SC1=S)Nc1ccccc1O	none (no result: Mdm2 MdmX PPI)
CCc1nnc(NC(=O)c2nc(S(=O)(=O)Cc3ccc(C)cc3)ncc2Cl)s1	ABHD5-PLIN5 inh 25, HIF-2a block 50, KKLEB cytotox -82, CF NFkB block 94, Mdm2 MdmX PPI 95, Peg3 prom inh-1 106 | Mdm2 MdmX conf-1 80 | FLuc counter 52 | ABHD5 PLIN5 conf 68 | HNF4 counter 43 | Mdm2 MdmX conf-2 103 | HIF-2a conf 63 | HIF-1a counter 108
CCN(CCNC(=O)C1CCCN(Cc2nc(-c3ccc(OC)cc3)oc2C)C1)c1ccccc1 (stereo not drawn)	none
CCN(CC)c1ccc2c(C)c(Cl)c(=O)oc2c1	none
O=C(Nc1ccccc1)NN(C(=O)CCl)c1ccccc1	HIF-2a block 58, CF NFkB block 70, Mdm2 MdmX PPI 100, Peg3 prom inh-1 100 | Mdm2 MdmX conf-1 76 | FLuc counter 58 | Peg3 prom inh-2 92 | Mdm2 MdmX conf-2 103 | HIF-2a conf 67 | HIF-1a counter 90
O=C(Nc1ccc(F)cc1)C1CCCN(S(=O)(=O)c2ccc3[nH]c(=O)ccc3c2)C1 (stereo not drawn)	none
CC(C)(C)Cc1c(-c2ccco2)nc2ccc(Cl)cn12	none (no result: Mdm2 MdmX PPI)
Cc1ccccc1-n1nnnc1Sc1nnnn1-c1ccccc1	HIF-2a block 49, KKLEB cytotox -69, CF NFkB block 78, Mdm2 MdmX PPI 98, Peg3 prom inh-1 109 | Mdm2 MdmX conf-1 83 | FLuc counter 54 | Mdm2 MdmX conf-2 104 | HIF-2a conf inactive | HIF-1a counter 100
OCCNc1ncnc2c1cnn2Cc1ccccc1	none (no result: Mdm2 MdmX PPI)
C[C@H]1CN([C@@H](C)CO)C(=O)Cc2cc(NC(=O)C3CC3)ccc2O[C@H]1CN(C)Cc1ccc(C(=O)O)cc1	none
COc1cc2c3nnc(-c4ccc(F)cc4)c-3cn(Cc3cccc(F)c3)c2cc1OC	Mdm2 MdmX PPI 89, Peg3 prom inh-1 96 | Mdm2 MdmX conf-1 100 | FLuc counter 50 | Mdm2 MdmX conf-2 103
COc1cccc(Cn2nc3c4cc(F)ccc4n(Cc4ccc(F)cc4)cc-3c2=O)c1	none
COc1ccc(-c2cc(=O)oc3c(C)c(O)ccc23)cc1	CF NFkB block 83, Mdm2 MdmX PPI 65 | Mdm2 MdmX conf-1 81 | FLuc counter 53 | CF NFkB inh conf 92 | Mdm2 MdmX conf-2 92
CN(C)[C@H]1CCN([C@@H]2CS(=O)(=O)N[C@H]2COCc2ccccc2)C1	none (no result: Mdm2 MdmX PPI)
